Source: PubChem BioAssay (NCI)
About 83,000 compounds went through this panel and 20% of them were active in at least one assay; those are over-represented in the sample as a whole.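 Method: cells in 96-well plates; compound added at one concentration; 48 h incubation; percent growth measured; values under 10 scored active.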 Active and inactive are the calls of the source.

How the values were obtained:
Assay in all cases: NCI-60 one-dose screen, 48 h (100 = growth as untreated, 0 = no growth, -100 = all killed)
Settings in all cases: 10 µM unless noted
[1] = test system: NCI-H23 lung
[2] = test system: NCI-H226 lung
[3] = test system: NCI-H322M lung
[4] = test system: HOP-62 NSCLC
[5] = test system: NCI-H460 lung
[6] = test system: HOP-92 NSCLC
[7] = test system: NCI-H522 lung
[8] = test system: A549/ATCC NSCLC
[9] = test system: 786-0 renal
[10] = test system: COLO 205 colon
[11] = test system: DU-145 prostate
[12] = test system: K-562 leukemia
[13] = test system: MALME-3M melanoma
[14] = test system: MDA-MB-231 breast
[15] = test system: RXF 393 renal
[16] = test system: SF-268 CNS
[17] = test system: SF-295 CNS
[18] = test system: SF-539 CNS
[19] = test system: UACC-257 melanoma
[20] = test system: M14 melanoma

Measured: growth

C[C@H](C(=O)N(CCc1ccc(Cl)c(Cl)c1)Cc1cncs1)[C@@H]1CC[C@H](C[C@H](C)n2cc(CN3CCC(c4ccc(Cl)cc4)CC3)nn2)O1
active: [12] -75.9%
inactive: [1] 98.2% | [2] 85% | [3] 92.7% | [4] 101% | [5] 103% | [6] 106% | [7] 86.7% | [8] 96.3% | [9] 93.2% | [10] 97.6% | [11] 112% | [13] 101% | [14] 93.5% | [15] 103% | [16] 102% | [17] 99.2% | [18] 101% | [19] 102% | [20] 99.1%

O=C(Nc1ccc(Br)cc1)C1=NCCCCN1
inactive: [1] 85.1% | [2] 93.1% | [3] 98.1% | [4] 74.7% | [5] 89.5% | [6] 102% | [7] 82.9% | [8] 90.5% | [9] 96.2% | [10] 110% | [11] 85.1% | [12] 50.8% | [13] 104% | [14] 92.1% | [15] 110% | [16] 79.6% | [17] 98.2% | [18] 90.9% | [19] 100% | [20] 81.6%

COC(=O)CC[C@@H]1O[C@@H](c2ccc(F)cc2)[C@@H](O)[C@H]1O
inactive: [1] 103% | [2] 101% | [3] 106% | [4] 104% | [5] 109% | [6] 93.9% | [7] 99.7% | [8] 112% | [9] 105% | [10] 110% | [11] 112% | [12] 109% | [13] 101% | [14] 117% | [15] 112% | [16] 103% | [17] 104% | [18] 102% | [19] 107% | [20] 92.9%

CC1(C)CC2=C3C=C[C@@H]4[C@@]5(C)CCC(=O)C(C)(C)[C@@H]5CC[C@@]4(C)[C@]3(C)CC[C@@]2(C(=O)O)C[C@H]1O
active: [6] -7.2% | [13] 3.59% | [14] -8.81%
inactive: [1] 23.2% | [2] 25.5% | [3] 26.6% | [4] 30.1% | [5] 18% | [7] 26.4% | [8] 26.3% | [9] 17.2% | [10] 29.2% | [11] 65% | [12] 33.1% | [15] 29.1% | [16] 32.6% | [17] 20.5% | [18] 34.8% | [19] 10.5% | [20] 17.6%

Cc1cccc2c1C[C@@]1(C2=O)C(c2ccc(C(C)(C)C)cc2)=NOS1=O (stereo not given in full)
inactive: [1] 83.2% | [2] 80.7% | [3] 92.2% | [4] 90% | [5] 92.2% | [6] 74.3% | [7] 90.8% | [8] 90.3% | [9] 99.7% | [10] 105% | [11] 103% | [12] 77.8% | [13] 93.3% | [14] 86.1% | [15] 100% | [16] 94.7% | [17] 99.2% | [18] 108% | [19] 95.8% | [20] 88.8%

O=C(O)c1ccc(-c2ccc(/C=N/Nc3nc(Nc4ccccc4)nc(N4CCCCC4)n3)o2)cc1
inactive: [1] 62.2% | [2] 92.4% | [3] 55.1% | [4] 85% | [5] 52.8% | [6] 35.1% | [7] 43% | [8] 63.5% | [9] 61.5% | [10] 83.2% | [11] 66.7% | [12] 67.5% | [13] 59% | [14] 96.5% | [15] 65.4% | [16] 71.7% | [18] 75.2% | [19] 93.9% | [20] 83.1%
active: [17] -21.9%

O=C(CN1CCN(c2cc3c(cc2F)c(=O)c(C(=O)O)cn3C2CC2)CC1)N/N=C/c1ccco1
inactive: [1] 104% | [2] 94.1% | [3] 95% | [4] 82.8% | [5] 105% | [6] 87.9% | [7] 93.5% | [8] 90.6% | [9] 96.4% | [10] 102% | [11] 106% | [12] 95% | [13] 92.2% | [14] 98.7% | [15] 112% | [16] 93.8% | [17] 100% | [18] 93.2% | [19] 93.9% | [20] 96.6%
